# Measurements published in PubChem BioAssay (NCATS).
# Records with an inconclusive call do not appear. Active and inactive are the calls of the source. Unless noted, calls come from the whole dose curve; as a rule, active = well fitted curve in the direction sought with a large enough effect; inconclusive = small, poorly fitted or top-dose-only effect, or another doubt; inactive = no such curve, though single readings can be large; an effect the other way counts as inactive or inconclusive.
# Assays:
# [1] = molecular target: Lysosomal acid glucosylceramidase (Homo sapiens) (UniProt P04062); experiment: Glucocerebrosidase-p2 (AID 348; in the data active = potency below about 10 µM; note: potency is the fitted concentration of half-maximal effect); conditions: purified GBA, blue fluorogenic substrate, 40 min
# How it was run: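 Compounds titrated from 0.6 nM upwards against 0.2 nM enzyme in pH 5.9 citric acid/KH2PO4, taurocholate, tween-20; blue fluorogenic substrate 80 uM, 40 min room temperature, stopped and read Ex 365/Em 440 for AC50.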
# [2] = molecular target: Cytochrome P450 1A2 (Homo sapiens) (UniProt P05177); experiment: p450-cyp1a2 (AID 410; calls by dose curve; note: potency is the fitted concentration of half-maximal effect)
# How it was run: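 Luminescent readout of luciferin formed from Luciferin-ME by human CYP1A2; data normalized against complete inhibition by 57 uM furafylline. Enzyme 20nM, substrate 100uM at Km, 100mM KPO4 buffer, 60 min reaction at room temperature.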
# [3] = molecular target: Glucocorticoid receptor (Homo sapiens) (UniProt P04150); experiment: GR-GFP Redistribution (AID 450;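 active = compounds whose dose series gives a full or clear partial fitted curve of increased nuclear translocation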; note: potency is the fitted concentration of half-maximal effect); conditions: U2OS GR-GFP nuclear translocation, laser cytometry, 2 h
# [4] = molecular target: Glucocorticoid receptor (Homo sapiens) (UniProt P04150); experiment: GR-EFC Redistribution (AID 451; calls by dose curve; note: potency is the fitted concentration of half-maximal effect); conditions: CHO-K1 GR-EFC translocation, beta-gal luminescence, 2 h
# How it was run: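 CHO-K1 cells expressing nuclear EA and GR-ED fragments of b-gal; compounds titrated up to 46 uM final, 2 h at 37 C. GR nuclear translocation read as complemented b-gal luminescence after 1 h RT detection.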
# [5] = molecular target: Mitogen-activated protein kinase 10 (Mus musculus) (UniProt Q61831); experiment: JNK3 AlphaScreen Assay (AID 530; active = well fitted curve in either direction with a large enough effect, not every such curve was filed as active;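 note: kinase came from lysate of stimulated human HepG2 cells; signal reports phosphorylation of biotinylated GST-cJun 1-79 at Ser73 with 10 µM ATP; % is set by controls: 0 for no effect and ±100 for the full control effect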)
# How it was run: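 Pre-activated (IL-1β/TNFα) JNK3 in HepG2 lysates phosphorylates biotin-GST-cJun(1-79), 10 uM ATP; anti-phospho-cJun(Ser73) AlphaScreen read at room temperature, pH 7.6 Tris buffer. Compounds pre-incubated 15 min as titrations.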
# [6] = molecular target: 3',5'-cyclic-AMP phosphodiesterase 4B (Homo sapiens) (UniProt Q07343); experiment: qHTS Assay for Inhibitors of PDE-IV (AID 607; active = well fitted activation curve with a large enough effect in the main read-out, with a control signal flat, not every such curve was filed as active; note: % of control where 0% means no effect)
# How it was run: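 HEK293 ACTOne cells with CNG channel (1000/well), endogenous PDE4; membrane potential dye, compounds up to 22.9 uM final. Fluorescence Ex 535/Em 590; RO 20-1724 (100 uM final) as reference.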
# [7] = molecular target: Cytochrome P450 3A4 (Homo sapiens) (UniProt P08684); experiment: qHTS Assay for Activators of Cytochrome P450 3A4 (AID 885); note: nearly all actives have a fitted effect of over 65% in size
# How it was run: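 Human CYP3A4 (20 nM) with Luciferin-PPXE at 25 uM (its KM) in 200 mM KPO4; 10 min compound preincubation, then NADPH regeneration and 60 min reaction at RT. Luciferin read by luminescence; normalized to 57 uM ketoconazole full inhibition.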
# [8] = qHTS Assay for Lipid Storage Modulators (AID 1519; calls by dose curve); conditions: Drosophila S3 cells, BODIPY lipid droplet/cell ratio, laser cytometry, cells loaded with oleic acid; for activity change, negative = inhibition: at 57.5 µM (top of the series)
# How it was run: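 Cells seeded at 5,000 per well were treated with compounds over a concentration series and loaded with oleic acid (400 uM, as added). Lipid droplet fluorescence (488 nm excitation, 500-530 nm channel) was read by laser-scanning cytometry and normalized to 20 uM Triacsin C.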
# [9] = molecular target: Dual specificity protein kinase CLK4 (Homo sapiens) (UniProt Q9HAZ1); experiment: qHTS Assay for Inhibitors of CDC-like Kinase 4 (Kinase-Glo Assay) (AID 1770); note: nearly all actives have a fitted effect of over 65% in size; note: potency is the fitted concentration of half-maximal effect
# How it was run: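 Recombinant human Clk4 (25 nM) phosphorylated RS repeat peptide (100 uM) with 1 uM ATP in Tris pH 7.5/MgCl2/EGTA/DTT/Triton buffer for 4.5 h at room temperature. Residual ATP was quantified by Kinase-Glo luciferase luminescence.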
# [10] = molecular target: Dual specificity protein kinase CLK4 (Homo sapiens) (UniProt Q9HAZ1); experiment: qHTS Assay for Inhibitors of CDC-like Kinase 4 (ADP-Glo Assay) (AID 1771); note: % is set by controls: 0 for no effect and ±100 for the full control effect; nearly all actives have a fitted effect of over 70% in size
# How it was run: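 Luminescence from ADP-Glo reports ADP produced by 25 nM Clk4 acting on 100 uM RS repeat peptide with 1 uM ATP over 1 hr at room temperature; residual ATP is depleted before ADP is converted to ATP for detection.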
# [11] = molecular target: Dual specificity protein kinase CLK4 (Homo sapiens) (UniProt Q9HAZ1); experiment: qHTS Assay for Inhibitors of CDC-like Kinase 4 (ADP-FP Assay) (AID 1795); note: % is set by controls: 0 for no effect and ±100 for the full control effect; nearly all actives have a fitted effect of over 60% in size
# How it was run: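 Recombinant human Clk4 (6.25 nM) phosphorylated RS repeat peptide (100 uM) with 1 uM ATP in Tris pH 7.5/MgCl2/EGTA/DTT/Triton buffer for one hour. ADP was quantified by Transcreener competitive fluorescence polarization against an ADP calibration curve.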
# [12] = molecular target: Ubiquitin carboxyl-terminal hydrolase 1 (Homo sapiens) (UniProt O94782); experiment: Inhibitors of USP1/UAF1: Pilot qHTS (AID 504865);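 note: rhodamine fluorescence freed from ubiquitin-rhodamine substrate followed over time; top concentration of the series differs between compounds; % is set by controls: 0 for no effect and ±100 for the full control effect; nearly all actives have a fitted effect of over 35% in size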
# How it was run: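 USP1/UAF1 complex (1nM) preincubated with compound 15 min at room temperature, then Ub-Rho substrate (150nM final) added. Fluorescence read kinetically at 480/540 nm, 6 reads every 60 seconds. Buffer: 50mM HEPES pH 7.8, 0.5mM EDTA, 0.1 mg/ml BSA, 1mM TCEP, 0.01% Tween-20.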
# [13] = Counterscreen qHTS for small molecule stabilizers of the endoplasmic reticulum resident proteome: GLuc-NoTag assay (AID 1508627); note: potency is the fitted concentration of half-maximal effect;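 for activity change, negative = inhibition: SH-SY5Y cells given compound then 100 nM thapsigargin to empty ER calcium; 0% = thapsigargin alone and -100% = DMSO vehicle control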
# How it was run: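 SH-SY5Y cells stably expressing constitutively secreted GLuc without SERCaMP tag, exposed to compound for 19 hr, then to 100 nM thapsigargin for 4 hr at 37C. Medium luciferase was read by coelenterazine luminescence without lysis.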
# [14] = AP1 Signaling Pathway (AID 357; active = well fitted curve in either direction with a large enough effect, not every such curve was filed as active;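 note: ME-180 reporter cells stimulated with EGF at its EC50 level; % is set by controls: 0 for no effect and ±100 for the full control effect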); conditions: ME-180 AP-1-bla reporter, EGF-induced, beta-lactamase ratio, 5 h; at 7.69 µM (top of the series) unless noted
# How it was run: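 First, ME-180 AP-1-bla cells were cultured overnight at 37 °C in low-serum Opti-MEM. Next, titrated compounds with EC50 EGF were incubated 5 hours. Finally, CCF4 was added for 2.5 hours and the 460/530 nm ratio recorded.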
# [15] = NFAT Signaling Pathway (AID 444; active = well fitted curve in either direction with a large enough effect, not every such curve was filed as active;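 note: carbachol stimulus at about its EC50 of 1 µM final; % is set by controls: 0 for no effect and ±100 for the full control effect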); conditions: Jurkat NFAT-bla M1, carbachol, beta-lactamase ratio, 5 h; at 7.69 µM (top of the series) unless noted
# How it was run: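 Jurkat cells with NFAT-driven β-lactamase reporter and co-expressed M1 receptor, stimulated with carbachol (final 1 uM, ~EC50), compound titration, 5 h at 37 °C. CCF4 loaded 1 h at RT; 460/530 nm ratio gave %activity and AC50.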
# [16] = Stat Signaling Pathway (AID 446; active = well fitted curve in either direction with a large enough effect, not every such curve was filed as active;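 note: ME-180 cervical cancer cells given 40 pM IL-6 alongside compound; SIE-controlled beta-lactamase reporter measured as 460/530 nm FRET emission ratio; % is set by controls: 0 for no effect and ±100 for the full control effect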); conditions: ME-180 SIE beta-lactamase reporter, IL-6 stimulated, 5 h; at 7.69 µM (top of the series) unless noted
# How it was run: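 ME-180 cells carrying a SIE-driven beta-lactamase reporter are stimulated with 40 pM IL-6 for 5 h at 37C in the presence of compound. The 460/530 nm FRET substrate ratio is read after 2.5 h at RT. Data are normalised to 300 pM IL-6 and to 125 nM JAK inhibitor controls.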
# [17] = molecular target: Cytochrome P450 3A4 (Homo sapiens) (UniProt P08684); experiment: qHTS Assay for Inhibitors and Substrates of Cytochrome P450 3A4 (AID 884); note: potency is the fitted concentration of half-maximal effect; nearly all actives have a fitted effect of over 50% in size
# How it was run: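 20 nM human CYP3A4 with 25 uM Luciferin-PPXE (at KM) in 200 mM KPO4, preincubated 10 min with compound; NADPH regeneration started a 60 min RT reaction. Luciferin detected by luminescence, normalized to 57 uM ketoconazole as full inhibition.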
# [18] = Confirmation and Secondary Assay for Modulators of Hemoglobin Beta Chain Splicing at IVS2 654 locus (AID 910);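 note: HeLa cells stably carrying EGFP split by mutant beta-globin IVS2-654 intron; % of control where 0% means no effect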
# How it was run: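 HeLa cells stably expressing EGFP interrupted by β-globin IVS2-654 intron, seeded overnight in Opti-MEM/2% FCS, then treated 2 days at 37 °C. Restored splicing read as total peak GFP intensity per well by laser scanning cytometry (488 nm excitation, 500–520 nm emission); 500 nM antisense PNA as control.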
# [19] = Confirmation and Secondary Assay for Modulators of Hemoglobin Beta Chain Splicing at IVS2 705 locus (AID 930);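 note: HeLa cells stably expressing the EGFP-705 splicing reporter; GFP fluorescence per well restored by corrected splicing of the IVS2-705 intron in EGFP; % of control where 0% means no effect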
# How it was run: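 First, HeLa EGFP-705 cells are seeded at 500/well in Optimem with 2% FCS and left overnight. Next, compound or DMSO is added for 2 days. Finally wells are laser-scanned and total peak GFP intensity scored.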
# [20] = Confirmatory qHTS for small molecule stabilizers of the endoplasmic reticulum resident proteome: Secreted ER Calcium Modulated Protein (SERCaMP) assay (AID 1508628); note: nearly all actives have a fitted effect of over 40% in size; note: potency is the fitted concentration of half-maximal effect
# How it was run: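 SH-SY5Y cells stably expressing GLuc-SERCaMP, treated 16 h with compound (primary 1.53, 7.67, 38.3 uM; confirmation 11 concentrations, up to 76.6 uM), then 100 nM thapsigargin for 4 h. Secreted Gaussia luciferase in medium read by coelenterazine luminescence.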
# [21] = measured here: cell count channel max response
# [22] = measured here: lipid channel max response
# 3',5'-cyclic-AMP phosphodiesterase 4B (Homo sapiens), sequence (Q07343 whole entry, looked up): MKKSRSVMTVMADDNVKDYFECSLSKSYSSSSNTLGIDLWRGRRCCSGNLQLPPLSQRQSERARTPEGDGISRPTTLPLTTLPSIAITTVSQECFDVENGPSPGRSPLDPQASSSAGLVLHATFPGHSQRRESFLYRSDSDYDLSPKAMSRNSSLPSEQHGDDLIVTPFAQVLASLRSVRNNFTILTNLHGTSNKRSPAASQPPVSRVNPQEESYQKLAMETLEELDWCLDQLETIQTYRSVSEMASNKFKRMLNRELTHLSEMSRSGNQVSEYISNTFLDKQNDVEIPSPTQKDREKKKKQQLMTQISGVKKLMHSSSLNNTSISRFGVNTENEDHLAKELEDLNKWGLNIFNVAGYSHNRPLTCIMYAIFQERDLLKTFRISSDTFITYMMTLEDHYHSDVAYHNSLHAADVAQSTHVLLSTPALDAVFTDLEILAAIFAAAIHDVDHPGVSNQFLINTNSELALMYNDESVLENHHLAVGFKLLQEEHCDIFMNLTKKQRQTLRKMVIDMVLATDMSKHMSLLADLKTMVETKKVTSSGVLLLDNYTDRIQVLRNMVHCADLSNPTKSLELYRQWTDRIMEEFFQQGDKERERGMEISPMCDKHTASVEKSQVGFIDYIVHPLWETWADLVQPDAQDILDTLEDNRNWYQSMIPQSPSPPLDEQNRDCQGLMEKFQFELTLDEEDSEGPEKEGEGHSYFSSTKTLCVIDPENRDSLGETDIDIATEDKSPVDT
# Ubiquitin carboxyl-terminal hydrolase 1 (Homo sapiens), sequence (O94782 whole entry, looked up): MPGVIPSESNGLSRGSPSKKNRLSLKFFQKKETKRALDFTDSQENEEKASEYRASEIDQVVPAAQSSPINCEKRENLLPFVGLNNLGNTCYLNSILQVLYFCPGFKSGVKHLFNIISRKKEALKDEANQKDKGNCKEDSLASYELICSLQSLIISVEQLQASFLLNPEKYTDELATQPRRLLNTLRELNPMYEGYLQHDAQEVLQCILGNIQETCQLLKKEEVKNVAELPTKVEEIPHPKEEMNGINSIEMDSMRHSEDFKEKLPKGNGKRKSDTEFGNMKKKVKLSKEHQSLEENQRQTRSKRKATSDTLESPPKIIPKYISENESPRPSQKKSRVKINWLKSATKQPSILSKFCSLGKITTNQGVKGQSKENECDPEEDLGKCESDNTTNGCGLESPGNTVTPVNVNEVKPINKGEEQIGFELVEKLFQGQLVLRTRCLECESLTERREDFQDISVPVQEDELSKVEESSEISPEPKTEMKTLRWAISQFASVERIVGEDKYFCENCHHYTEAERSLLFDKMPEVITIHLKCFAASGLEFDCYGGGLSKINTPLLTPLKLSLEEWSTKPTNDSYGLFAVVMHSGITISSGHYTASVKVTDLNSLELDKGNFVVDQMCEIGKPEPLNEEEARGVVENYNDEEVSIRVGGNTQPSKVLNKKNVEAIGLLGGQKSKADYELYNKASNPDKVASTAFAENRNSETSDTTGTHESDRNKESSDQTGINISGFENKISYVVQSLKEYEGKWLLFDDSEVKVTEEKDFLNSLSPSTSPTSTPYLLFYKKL
# Dual specificity protein kinase CLK4 (Homo sapiens), sequence (Q9HAZ1 whole entry, looked up): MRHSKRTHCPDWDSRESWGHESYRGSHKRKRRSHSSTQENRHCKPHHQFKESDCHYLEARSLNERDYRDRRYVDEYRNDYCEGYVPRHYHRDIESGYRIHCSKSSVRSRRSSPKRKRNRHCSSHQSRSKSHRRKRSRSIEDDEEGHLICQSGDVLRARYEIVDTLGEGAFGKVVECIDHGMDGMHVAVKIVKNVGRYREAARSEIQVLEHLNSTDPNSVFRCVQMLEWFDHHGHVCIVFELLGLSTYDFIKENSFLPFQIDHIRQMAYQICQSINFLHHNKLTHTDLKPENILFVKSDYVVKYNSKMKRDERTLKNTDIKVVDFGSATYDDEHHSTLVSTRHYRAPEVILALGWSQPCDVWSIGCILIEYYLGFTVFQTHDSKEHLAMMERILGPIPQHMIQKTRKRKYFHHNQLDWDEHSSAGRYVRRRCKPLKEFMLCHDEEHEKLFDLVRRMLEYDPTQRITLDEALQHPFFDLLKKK
# Cytochrome P450 3A4 (Homo sapiens), sequence (P08684 whole entry, looked up): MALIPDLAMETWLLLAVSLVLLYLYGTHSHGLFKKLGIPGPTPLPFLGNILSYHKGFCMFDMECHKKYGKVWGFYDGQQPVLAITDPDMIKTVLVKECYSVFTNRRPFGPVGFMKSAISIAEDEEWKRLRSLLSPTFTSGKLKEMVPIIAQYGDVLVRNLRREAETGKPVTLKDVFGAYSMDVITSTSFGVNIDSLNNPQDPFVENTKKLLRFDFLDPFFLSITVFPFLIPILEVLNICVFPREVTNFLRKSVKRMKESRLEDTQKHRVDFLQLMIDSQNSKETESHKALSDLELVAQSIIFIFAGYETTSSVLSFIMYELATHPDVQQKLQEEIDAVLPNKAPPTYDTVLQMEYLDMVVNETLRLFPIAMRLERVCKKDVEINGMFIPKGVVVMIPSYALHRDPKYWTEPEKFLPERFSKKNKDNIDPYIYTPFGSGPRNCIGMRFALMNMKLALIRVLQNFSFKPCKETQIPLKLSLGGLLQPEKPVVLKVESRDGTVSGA
# Glucocorticoid receptor (Homo sapiens), sequence (P04150 whole entry, looked up, the tested form may be a part): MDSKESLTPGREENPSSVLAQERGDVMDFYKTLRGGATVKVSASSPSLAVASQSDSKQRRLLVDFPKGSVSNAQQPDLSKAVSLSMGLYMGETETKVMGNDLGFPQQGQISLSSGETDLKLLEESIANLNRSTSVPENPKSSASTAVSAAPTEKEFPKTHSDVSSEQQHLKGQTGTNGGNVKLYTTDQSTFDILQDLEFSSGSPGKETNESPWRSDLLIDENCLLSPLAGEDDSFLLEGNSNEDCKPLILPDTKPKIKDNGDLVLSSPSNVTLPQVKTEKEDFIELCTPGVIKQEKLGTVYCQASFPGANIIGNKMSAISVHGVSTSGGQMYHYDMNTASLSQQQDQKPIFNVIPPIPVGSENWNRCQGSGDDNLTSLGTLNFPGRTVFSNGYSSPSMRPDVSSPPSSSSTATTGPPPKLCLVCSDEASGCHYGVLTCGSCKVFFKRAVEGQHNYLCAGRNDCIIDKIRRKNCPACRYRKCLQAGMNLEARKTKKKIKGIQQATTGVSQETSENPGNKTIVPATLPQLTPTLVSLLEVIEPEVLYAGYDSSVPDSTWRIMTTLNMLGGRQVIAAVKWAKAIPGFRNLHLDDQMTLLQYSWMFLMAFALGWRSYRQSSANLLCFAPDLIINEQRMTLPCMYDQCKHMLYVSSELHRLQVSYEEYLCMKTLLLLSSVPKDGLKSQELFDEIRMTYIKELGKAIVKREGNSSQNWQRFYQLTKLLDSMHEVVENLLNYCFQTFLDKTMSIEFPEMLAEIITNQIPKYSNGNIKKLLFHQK
# Cytochrome P450 1A2 (Homo sapiens), sequence (P05177 whole entry, looked up): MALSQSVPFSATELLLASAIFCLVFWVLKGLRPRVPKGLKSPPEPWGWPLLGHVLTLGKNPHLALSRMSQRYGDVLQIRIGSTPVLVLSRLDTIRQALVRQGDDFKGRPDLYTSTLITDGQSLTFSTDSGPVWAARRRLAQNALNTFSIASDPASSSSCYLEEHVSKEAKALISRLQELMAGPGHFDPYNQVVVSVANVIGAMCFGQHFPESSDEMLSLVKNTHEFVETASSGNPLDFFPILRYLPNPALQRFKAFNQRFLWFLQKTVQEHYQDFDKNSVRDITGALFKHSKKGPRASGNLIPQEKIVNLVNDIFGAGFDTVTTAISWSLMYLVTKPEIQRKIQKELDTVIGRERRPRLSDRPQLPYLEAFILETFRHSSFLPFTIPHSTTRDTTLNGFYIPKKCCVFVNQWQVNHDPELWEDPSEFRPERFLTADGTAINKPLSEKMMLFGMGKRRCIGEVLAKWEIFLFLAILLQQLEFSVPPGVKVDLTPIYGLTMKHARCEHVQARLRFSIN
# Lysosomal acid glucosylceramidase (Homo sapiens), sequence (P04062 whole entry, looked up): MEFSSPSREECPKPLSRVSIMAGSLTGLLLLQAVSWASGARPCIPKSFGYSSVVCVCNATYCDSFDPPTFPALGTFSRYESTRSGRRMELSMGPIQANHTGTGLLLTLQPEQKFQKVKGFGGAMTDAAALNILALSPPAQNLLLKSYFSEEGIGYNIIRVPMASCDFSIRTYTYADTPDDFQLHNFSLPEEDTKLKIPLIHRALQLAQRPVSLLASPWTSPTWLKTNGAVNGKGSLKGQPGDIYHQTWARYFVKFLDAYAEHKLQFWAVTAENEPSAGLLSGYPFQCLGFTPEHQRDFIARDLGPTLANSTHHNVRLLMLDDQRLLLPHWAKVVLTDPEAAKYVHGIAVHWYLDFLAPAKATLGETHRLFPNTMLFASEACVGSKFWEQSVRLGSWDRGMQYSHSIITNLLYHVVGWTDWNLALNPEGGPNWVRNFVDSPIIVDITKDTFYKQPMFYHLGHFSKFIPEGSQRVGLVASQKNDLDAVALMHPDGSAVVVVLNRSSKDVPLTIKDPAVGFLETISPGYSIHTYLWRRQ
compound,measurement,setting,value
CN1CCN(c2ncc3nc(-c4cccs4)c(=O)n(-c4ccccc4)c3n2)CC1,Potency,[1],> 11.4 µM (inactive)
same,Potency,[2],3.16 µM (active)
same,Potency,[3],> 9.22 µM (inactive)
same,Potency,[4],> 46 µM (inactive)
same,outcome,[5],inactive
same,Potency,[6],inactive
same,Potency,[7],inactive
same,"activity change, negative = inhibition",[8],-0.619% (inactive)
same,max response,[8]; [21],22.3%
same,max response,[8]; [22],18.9%
same,Potency,[9],inactive
same,Potency,[10],inactive
same,Potency,[11],inactive
same,Potency,[12],inactive
same,Potency,[13],inactive
COc1ccccc1-c1ccc2ncnc(N3CCN(C)CC3)c2c1,Potency,[1],> 11.4 µM (inactive)
same,"activity change, negative = inhibition",[14],2.3% (inactive)
same,Potency,[2],3.16 µM (active)
same,"activity change, negative = inhibition",[15],4.65% (inactive)
same,"activity, negative = inhibition",[16],2.98% (inactive)
same,Potency,[3],> 46 µM (inactive)
same,Potency,[4],> 46 µM (inactive)
same,outcome,[5],inactive
same,Potency,[6],inactive
same,Potency,[17],3.16 µM (active)
same,Potency,[7],inactive
same,outcome,[18],inactive
same,outcome,[19],inactive
same,Potency,[12],inactive
same,Potency,[13],44.7 µM (active)
COc1cccc(-c2nc(N3CCN(C)CC3)c3ccccc3n2)c1,Potency,[1],> 11.4 µM (inactive)
same,"activity change, negative = inhibition",[14],11.5% (inactive)
same,"activity change, negative = inhibition",[15],12.1% (inactive)
same,"activity, negative = inhibition",[16],-2.04% (inactive)
same,Potency,[3],> 46 µM (inactive)
same,Potency,[4],> 46 µM (inactive)
same,outcome,[5],inactive
same,Potency,[9],28.2 µM (active)
same,Potency,[11],inactive
same,Potency,[13],inactive
same,Potency,[20],20 µM (active)
COc1cc(OC)cc(C(=O)N2CCN(Cc3ccccc3C(F)(F)F)CC2)c1,Potency,[20],inactive
COc1ncc2nc(CCc3ccccc3)c(=O)n(C3CC3)c2n1,Potency,[1],> 11.4 µM (inactive)
same,"activity change, negative = inhibition",[14],-0.42% (inactive)
same,Potency,[2],3.16 µM (active)
same,"activity change, negative = inhibition",[15],0.053% (inactive)
same,"activity, negative = inhibition",[16],-2.79% (inactive)
same,Potency,[4],> 46 µM (inactive)
same,outcome,[5],inactive
same,Potency,[6],inactive
same,Potency,[7],inactive
same,Potency,[13],inactive
Cc1nc2cnc(N3CCN(C)CC3)nc2n(-c2ccccc2)c1=O,"activity change, negative = inhibition",[14],-10.2% (inactive)
same,Potency,[2],3.98 µM (active)
same,"activity change, negative = inhibition",[15],-6.35% (inactive)
same,"activity, negative = inhibition",[16],-7.64% (inactive)
same,Potency,[3],> 9.22 µM (inactive)
same,Potency,[4],> 46 µM (inactive)
same,outcome,[5],inactive
same,Potency,[6],inactive
same,"activity change, negative = inhibition",[8],2.71% (inactive)
same,max response,[8]; [21],7.22%
same,max response,[8]; [22],7.19%
same,Potency,[9],inactive
same,Potency,[10],inactive
same,Potency,[11],inactive
same,Potency,[12],inactive
same,Potency,[13],inactive
